Screening results from PubChem.
MITF act: activators of MITF-driven TRPM1 promoter reporter, primary screen, cell-based, SK-MEL-5, luciferase, single point; SK-MEL-5 TRPM1-promoter luciferase, 24 h; % of positive control, neutral wells = 0; activation, % at 12.5 µM; hit rate 0.75% among 300,000; AID 588334, 2011;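 active = mean activation of at least 80% with every replicate also reaching 80%; inconclusive = mean reaches 80% but some replicate falls short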;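 note: 0% = neutral control wells and 100% = parthenolide positive control wells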
HSF1 inh: HSF1 inhibitors in luciferase reporter cells, primary screen, cell-based, NIH3T3, luminescence; NIH3T3-HGL HSE-luciferase, MG132-induced, luminescence 8 h; active compounds read low; activity change, negative = inhibition, % at 7.5 µM (by protocol); hit rate 0.77% among 300,000;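 active = more than half of replicate wells show activity change below -50%, luminescence cut by over half; inconclusive = some wells, but at most half, below -50%; inactive = no replicate well below -50%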;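 note: luciferase reports HSF-1 transcriptional activity via heat shock element; 0% = median of DMSO wells and -100% = zero luminescence signal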
Wnt act: Wnt/beta-catenin pathway activators, primary screen, cell-based, plate reader, single point. Wnt/beta-catenin reporter cell assay, activator. activation, % at 9.35 µM. hit rate 1.2% among 300,000. AID 743398, 2014; in the data active = activation above about 30%, passing the limit was not always enough; inconclusive = no clear call, values can overlap the other calls;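 note: 0% = neutral control wells and 100% = positive control wells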
HSF-1 act: HSF-1 activators, primary screen, NIH3T3-HGL cells, MG132 stress, luminescence, single point; NIH3T3-HGL HSF-1 luciferase reporter, 8 h; 100% = twice DMSO control signal; activation, % at 9 µM; hit rate 1.7% among 300,000; AID 504408, 2011;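 active = mean replicate activation of at least 50% with a set share of replicates each reaching 50%; inconclusive = only one of those two conditions met; inactive = mean below 50% and too few replicates reaching it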;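 note: 0% = median of the neutral control wells and 100% = twice that signal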
esBAF inh: Bmi1 luciferase reporter increase in mESCs, primary screen, esBAF inhibitor project, mouse ES cells, Bmi1 luciferase knock-in, single point; 24 h; 100% = twice the neutral-well signal; reporter increase, % at 12.5 µM; hit rate 2% among 350,000; AID 602393, 2012; in the data active = activation above about 40%; inconclusive = no clear call, values can overlap the other calls;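 note: 0% = median of the plate's neutral control wells and 100% = double that signal; a rise in the Bmi1 reporter signal indicates esBAF inhibition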
The depositor's hits bear a star; ? = inconclusive; / = not tested or not shown. Compounds with a hit are over-represented: about 3.9% of the library has one in this group of screens.

SMILES | MITF act | HSF1 inh | Wnt act | HSF-1 act | esBAF inh
COc1ccc(/C=C/C(=O)NC(C)(C)C)cc1S(=O)(=O)N1CCOCC1 | -16.8 | 0.7 | 0.0 | 8.3 | /
COc1ccc2oc(=O)c(C(=O)N3CCN(c4ccccc4C)CC3)cc2c1 | 105.5* | 23.9 | 49.5* | 30.0 | 75.7*
CCCNC(=O)Nc1ccc2c(c1)C(=O)N(C)[C@H]1CC[C@H](CC(=O)NCc3ccccc3)O[C@H]1CO2 | / | / | / | / | 6.6
Cc1cccc(Nc2ncc3c(n2)CC(c2ccco2)CC3=O)c1 (stereo unspecified) | 17.5 | 5.8 | 1.0 | 20.3 | 14.6
C[C@H](CO)N1C[C@H](C)[C@H](CN(C)Cc2ccc(C(F)(F)F)cc2)OCCCC[C@H](C)Oc2ccc(NC(=O)c3ccncc3)cc2C1=O | / | / | / | / | 0.6
C[C@H](CO)N1C[C@H](C)[C@H](CN(C)CC2CCOCC2)Oc2cc(-c3cccnc3)ccc2S1(=O)=O | / | / | / | / | -2.5
Cc1cc(C)nc(NC(=O)c2ccc3c(c2)OCO3)c1 | / | 19.2 | / | 12.1 | /
Cc1cccc(C)c1-n1nnnc1SCc1nc(N)nc(N(C)C)n1 | / | / | -2.7 | / | -0.5
Cc1cc(C)cc(SCc2noc(C(=O)NCc3ccccc3)c2C(=O)NCc2ccccc2)c1 | 2.9 | -60.0* | -3.2 | -67.5 | -2.0
CCc1ccc(N(CC(=O)NCc2ccco2)C(=O)CCC(=O)Nc2ccccn2)cc1 | -4.7 | -0.8 | -2.4 | 1.5 | -2.1
O=C(Nc1cccc(Cl)c1)N1CCC(CO)(CCOc2ccccc2)CC1 | -2.2 | 59.6 | 0.9 | 94.8* | /
CN(C)c1ccc(-n2cccc2/C=C/[N+](=O)[O-])cc1 | -65.8 | 68.5 | 2.2 | 95.2* | -3.5
Cc1noc(C)c1NC(=O)Nc1ccc2c(c1)C(=O)N([C@H](C)CO)C[C@H](C)[C@@H](CN(C)C(=O)Nc1ccc(F)cc1)O2 | / | / | / | / | -0.1
CN1CCc2nc(SCc3ccc(Cl)cc3)c(C#N)c(-c3cccs3)c2C1 | / | 155.5 | -4.3 | 189.8* | /
Cc1cc(C)n(-c2nc3ccccc3nc2N2CCN(C(=O)c3ccccc3)CC2)n1 | / | 20.8 | / | 51.7* | -3.8
CCOC(=O)Cc1csc2nc(-c3ccccc3)nn12 | 6.5 | -0.6 | 1.5 | 3.7 | 9.4
CCOc1ccc(-c2nnc(-c3ccncc3)o2)cc1 | 22.9 | 16.0 | / | 51.9* | 6.8
COc1ccc(NC(=O)N(C)C[C@@H]2OCCCC[C@H](C)Oc3ccc(NS(C)(=O)=O)cc3C(=O)N([C@@H](C)CO)C[C@@H]2C)cc1 | / | / | / | / | 1.2
C=CC[n+]1c(-c2ccc(OC)cc2)csc1NNC(=O)Nc1ccccc1 | -8.8 | 25.6 | 9.6 | 53.7* | 4.6
COc1cc(/C=N/Nc2ccc(C(F)(F)F)cn2)ccc1O | 9.7 | 16.5 | 30.7* | 34.4 | /
Clc1ccc(Cn2nc(-c3ccccc3)nc2-c2ccccc2)cc1 | 31.8 | 37.6 | / | 53.5* | /
CCCNC(=O)Nc1ccc2c(c1)C(=O)N(C)C[C@H](OC)[C@H](C)CN(Cc1ccc(-c3ccccn3)cc1)[C@H](C)CO2 | / | / | / | / | 5.4
CCCc1nn(C)c(C(=O)Nc2ccc(C)c(C)c2)c1Cl | 62.3 | 15.7 | 12.3 | 19.1 | 70.4*
C/C(=N\S(=O)(=O)c1ccc(C)cc1)NC(=S)Nc1ccccc1 | -3.6 | -3.2 | 4.1 | -10.9 | /
COc1ccc(-c2ccc3c(=O)cc(-c4ccsc4)oc3c2)cn1 | 32.8 | / | -1.6 | / | 6.9
SMILES | MITF act | HSF1 inh | Wnt act | HSF-1 act | esBAF inh
CC(C)Sc1nnc(NC(=O)c2ccc3c(c2)OCO3)s1 | 87.8* | 14.2 | -0.1 | 24.6 | 37.0
COC(=O)Cc1csc(Nc2ccccc2Cl)n1 | 94.1* | -9.2 | 16.5 | -23.7 | 53.9*
CCOC(=O)c1cc(C(=O)Nc2ccc(C)c(F)c2)nn1C | ? | 33.4 | / | ? | 42.5*
O=[N+]([O-])c1ccc(O)c(C=Nc2ccc3c(c2)OCCO3)c1 | -47.0 | -64.4* | / | -67.6 | /
O=C(/C=C/c1cc([N+](=O)[O-])ccc1OC(F)F)Nc1ccc(OC(F)F)cc1 | 4.2 | -11.3 | -4.1 | -5.6 | /
O=[N+]([O-])c1ccc(Cc2nnc(-c3ccccc3Cl)o2)cc1 | 102.8* | 6.4 | 4.3 | -8.3 | -5.5
c1ccc(-c2noc(CCC3CCCC3)n2)cc1 | 102.2* | 8.9 | 6.1 | 26.7 | ?
Cc1cc(C(=O)Nc2cccc3c2O[C@H](CN(C)CC2CC2)[C@H](C)CN([C@H](C)CO)C3=O)n(C)n1 | / | / | / | / | -2.8
O=C(C[C@@H]1CC[C@@H]2[C@H](COC[C@@H](O)CN2S(=O)(=O)c2ccc(F)cc2)O1)N[C@@H]1CCN(Cc2ccccc2)C1 | / | / | / | / | 4.6
OCC1(CCCc2ccccc2)CCN(C2CCSCC2)CC1 | 2.4 | 23.0 | -1.7 | 73.8* | -0.3
C=CCNc1nc(N)c(C(=O)Nc2cc(C)on2)s1 | 55.4 | 9.7 | / | 34.7 | 31.7
CCCNC(=O)N(C)C[C@@H]1Oc2cc(C#CCN(C)C)ccc2S(=O)(=O)N([C@@H](C)CO)C[C@@H]1C | / | / | / | / | 0.8
O=C(N/N=C/C(Br)=C/c1ccccc1)c1cc(-c2ccco2)[nH]n1 | -17.1 | 125.0 | 22.8 | 130.2* | /
Nc1cc(N)nc(SCCOc2ccccc2)n1 | 56.2 | 15.9 | / | 28.4 | 37.9
O=C(O)c1ccc(S(=O)(=O)/N=C2\C=C(Nc3ccccc3F)C(=O)c3ccccc32)cc1 | -47.6 | 51.2 | -1.6 | 64.7* | -73.1
O=C(O)Cc1ccc(NC(=O)Cc2ccc3ccccc3c2)cc1 | 3.0 | 0.1 | 0.1 | 15.1 | -2.0
Cc1ccc(O)c(NC(=O)CSc2ccc(Cl)cc2)c1 | -7.8 | 111.6 | -0.3 | 161.8* | 6.7
O=C(CCCc1ccccc1)Nc1ccc2c(c1)OCCO2 | 55.3 | 36.2 | -0.8 | 74.8* | /
O=C(COc1ccc(S(=O)(=O)N2CCOCC2)cc1)N1CCOCC1 | -5.4 | / | 1.2 | / | -12.3
Cc1ccc(C(=O)N/N=C/c2ccc3c(c2)OCO3)o1 | 48.6 | 3.4 | ? | 11.6 | /
Cn1c(SCc2ccc(C#N)cc2Cl)nc2ccccc21 | ? | 74.2 | / | 92.8* | 87.5*
CC(C)(C)c1csc(NC(=O)c2cccs2)n1 | 50.6 | 27.3 | / | 54.5* | 103.2*
c1csc(-c2nc3ccccc3[nH]2)c1 | 33.2 | / | / | / | 45.9*
COc1ccc(-n2ncc3c(N(C)C4CCCCC4)ncnc32)cc1 | -59.0 | -85.0* | -13.6 | -87.3 | -80.5
Cc1oc2c(c(=O)c1C)C(=O)CC(c1ccccc1)C2 (stereo unspecified) | -3.3 | -2.9 | / | -5.6 | -5.1
O=C(Nc1sc2c(c1C(=O)O)CCCC2)c1cccs1 | 33.4 | 6.1 | / | 19.7 | 56.3*
COc1ccc(S(=O)(=O)Nc2ccc3c(c2)C(=O)N([C@H](C)CO)C[C@H](C)[C@@H](CN(C)C(=O)Nc2ccc4c(c2)OCO4)OCCCC[C@H](C)O3)cc1 | / | / | / | / | 3.7
